# Laboratory results published in ChEMBL document CHEMBL4513146, “CO-ADD screening of Karazin Kharkiv National University (Ukraine) compounds”.
# Measured potencies and affinities stand elsewhere.
# Tested on: Klebsiella pneumoniae
# Details: Concentration 32 ug.mL-1;; ASSAY_TEST Inhibition of Bacterial Growth; detection method Absorption (OD600); MEDIA CAMHB; plate type 384well; NBS; CORNING #3640; time 18 hr
row,SMILES,Inhibition [%]
1,Cc1ccc(Oc2nccn3c(=O)n(CC(=O)Nc4cccc(Cl)c4)nc23)cc1,2.02
2,COc1cccc(NC(=O)Cn2c(=O)c3nnc(C(C)C)n3c3ccccc32)c1,16.14
3,CCOc1ccccc1NC(=O)Cn1nc2c3cc(-c4ccc(OC)cc4)nn3ccn2c1=O,11.29
4,CC(C)c1ccc(NC(=O)Cn2nc3c(N4CCCCC4)nccn3c2=O)cc1,10.38
5,O=C(Cn1nc2c(N3CCOCC3)nccn2c1=O)Nc1ccc2c(c1)OCO2,20.48
6,Cc1cc(C)cc(NC(=O)Cn2nc3ccc(-c4ccc(C)c(C)c4)nn3c2=O)c1,5.54
7,CCc1ccc(N(Cc2ccccc2)S(=O)(=O)c2cccn3c(CC)nnc23)cc1,8.89
8,CCOC(=O)c1ccccc1NC(=O)Cn1nc2ccc(C(=O)Nc3ccc(OC)cc3)cn2c1=O,-1.54
9,O=C(Cn1nc2c3cc(-c4ccc(F)cc4)nn3ccn2c1=O)N1CCN(c2ccccc2F)CC1,8.2
10,COc1cccc(NC(=O)Cn2nc3c(Oc4cccc(OC)c4)nccn3c2=O)c1,3.74
11,CCc1nnc2c(S(=O)(=O)N(Cc3ccccc3F)c3ccc(F)cc3)cccn12,2.68
12,N#Cc1cccc(NC(=O)CSc2nnc3c4cc(-c5ccccc5)nn4ccn23)c1,9.61
13,COc1ccc(-n2ccn3c(-c4ccc([N+](=O)[O-])cc4)nnc3c2=O)cc1,13.7
14,Cc1cc2nn(CC(=O)NC(C)C)c(=O)n2c(-c2ccc(C(F)(F)F)cc2)n1,3.27
15,CCCN(C)c1nccn2c(=O)n(CC(=O)Nc3ccc(OC)c(Cl)c3)nc12,9.65
16,CC(=O)c1ccc(NC(=O)Cn2nc3ccc(-c4ccccc4)nn3c2=O)cc1,10.95
17,COc1ccc(NC(=O)Cn2nc3ccc(SC(C)C)nn3c2=O)cc1OC,9.91
18,CCc1ccc(NC(=O)Cn2nc3cc(C)nc(Nc4ccc(C)c(F)c4)n3c2=O)cc1,10.82
19,COc1cccc(-n2ccn3c(SCC(=O)c4c(C)[nH]c5ccccc45)nnc3c2=O)c1,9.67
20,COc1ccc(CNC(=O)Cn2nc3c(SC4CCCCC4)nccn3c2=O)cc1,14.45

row,SMILES,Inhibition [%]
1,CCc1cccc(NC(=O)Cn2nc3c(SC4CCCCC4)nccn3c2=O)c1,3.05
2,O=C(CCc1nnc2c3cc(-c4ccc(F)cc4)nn3ccn12)NCc1ccccc1Cl,1.44
3,Cc1ccc(C)c(NC(=O)Cn2nc3ccc(-c4ccccc4)nn3c2=O)c1,5.6
4,Cc1ccc(NC(=O)CSc2nnc3n(CC4CCCO4)c(=O)c4sccc4n23)cc1F (stereo not given),6.62
5,COc1ccc(NC(=O)Cn2nc3c(N4CCCC(C)C4)nccn3c2=O)cc1OC (stereo not given),-1.27
6,Cc1ccc(-c2ccc3nn(Cc4cccc(F)c4)c(=O)n3n2)cc1C,7.96
7,COc1ccc(CNC(=O)CCc2nnc3c4cc(-c5ccc(Cl)cc5)nn4ccn23)cc1OC,10.48
8,CC(C)c1nnc2c(=O)n(CC(=O)Nc3ccccc3)c3ccccc3n12,14.31
9,Cc1cccc(Cn2nc3c(=O)n(-c4cccc(Cl)c4C)ccn3c2=O)c1,-2.16
10,COc1ccc(CN(c2cc(C)cc(C)c2)S(=O)(=O)c2cccn3cnnc23)cc1F,-0.72
11,CCc1ccc(N(Cc2ccccc2C)S(=O)(=O)c2cccn3c(C)nnc23)cc1,3.93
12,CC(=O)c1cccc(NC(=O)Cn2c(=O)c3nnc(C(C)C)n3c3ccccc32)c1,4.91
13,CCCCOc1ccc(-c2cc3c4nnc(SCC(=O)Nc5ccc(OC)cc5)n4ccn3n2)cc1,6.75
14,C=Cc1ccc(CSc2nnc3c(=O)n(-c4ccc(F)cc4)ccn23)cc1,9.66
15,CCOc1ccc(-n2ccn3c(SCC(=O)Nc4ccc(C)cc4)nnc3c2=O)cc1,16.35
16,CCOc1ccc(-c2nc(CSc3nc4ccccc4n4c(C(C)C)nnc34)c(C)o2)cc1,2.25
17,CC1CCCN(c2nccn3c(=O)n(CC(=O)Nc4ccc5c(c4)OCO5)nc23)C1 (stereo not given),1.66
18,CC(C)Cn1c(=O)c2sccc2n2c(=O)n(CC(=O)N(C)c3ccccc3)nc12,9.42
19,Cc1ccccc1Oc1nccn2c(=O)n(CC(=O)Nc3ccccc3C(F)(F)F)nc12,15.23
20,Cc1ccc(Oc2nccn3c(=O)n(CC(=O)Nc4ccccc4C(F)(F)F)nc23)cc1,6.49

# Tested on: Candida albicans
# Details: Concentration 32 ug.mL-1; ASSAY_TEST Inhibition of Fungal Growth; detection method Absorption (OD530)
row,SMILES,Inhibition [%]
1,Cc1ccc(Oc2nccn3c(=O)n(CC(=O)Nc4cccc(Cl)c4)nc23)cc1,5.47
2,COc1cccc(NC(=O)Cn2c(=O)c3nnc(C(C)C)n3c3ccccc32)c1,3.17
3,CCOc1ccccc1NC(=O)Cn1nc2c3cc(-c4ccc(OC)cc4)nn3ccn2c1=O,0.88
4,CC(C)c1ccc(NC(=O)Cn2nc3c(N4CCCCC4)nccn3c2=O)cc1,4.27
5,O=C(Cn1nc2c(N3CCOCC3)nccn2c1=O)Nc1ccc2c(c1)OCO2,1.5
6,Cc1cc(C)cc(NC(=O)Cn2nc3ccc(-c4ccc(C)c(C)c4)nn3c2=O)c1,21.88
7,CCc1ccc(N(Cc2ccccc2)S(=O)(=O)c2cccn3c(CC)nnc23)cc1,13.04
8,CCOC(=O)c1ccccc1NC(=O)Cn1nc2ccc(C(=O)Nc3ccc(OC)cc3)cn2c1=O,25.24
9,O=C(Cn1nc2c3cc(-c4ccc(F)cc4)nn3ccn2c1=O)N1CCN(c2ccccc2F)CC1,2.96
10,COc1cccc(NC(=O)Cn2nc3c(Oc4cccc(OC)c4)nccn3c2=O)c1,3.44
11,CCc1nnc2c(S(=O)(=O)N(Cc3ccccc3F)c3ccc(F)cc3)cccn12,1.99
12,N#Cc1cccc(NC(=O)CSc2nnc3c4cc(-c5ccccc5)nn4ccn23)c1,7.44
13,COc1ccc(-n2ccn3c(-c4ccc([N+](=O)[O-])cc4)nnc3c2=O)cc1,-0.61
14,Cc1cc2nn(CC(=O)NC(C)C)c(=O)n2c(-c2ccc(C(F)(F)F)cc2)n1,1.65
15,CCCN(C)c1nccn2c(=O)n(CC(=O)Nc3ccc(OC)c(Cl)c3)nc12,7.19
16,CC(=O)c1ccc(NC(=O)Cn2nc3ccc(-c4ccccc4)nn3c2=O)cc1,2.61
17,COc1ccc(NC(=O)Cn2nc3ccc(SC(C)C)nn3c2=O)cc1OC,1.32
18,CCc1ccc(NC(=O)Cn2nc3cc(C)nc(Nc4ccc(C)c(F)c4)n3c2=O)cc1,3.74
19,COc1cccc(-n2ccn3c(SCC(=O)c4c(C)[nH]c5ccccc45)nnc3c2=O)c1,3.81
20,COc1ccc(CNC(=O)Cn2nc3c(SC4CCCCC4)nccn3c2=O)cc1,17.79

row,SMILES,Inhibition [%]
1,CCc1cccc(NC(=O)Cn2nc3c(SC4CCCCC4)nccn3c2=O)c1,12
2,O=C(CCc1nnc2c3cc(-c4ccc(F)cc4)nn3ccn12)NCc1ccccc1Cl,9.78
3,Cc1ccc(C)c(NC(=O)Cn2nc3ccc(-c4ccccc4)nn3c2=O)c1,1.64
4,Cc1ccc(NC(=O)CSc2nnc3n(CC4CCCO4)c(=O)c4sccc4n23)cc1F (stereo not given),-2.27
5,COc1ccc(NC(=O)Cn2nc3c(N4CCCC(C)C4)nccn3c2=O)cc1OC (stereo not given),-0.12
6,Cc1ccc(-c2ccc3nn(Cc4cccc(F)c4)c(=O)n3n2)cc1C,2.65
7,COc1ccc(CNC(=O)CCc2nnc3c4cc(-c5ccc(Cl)cc5)nn4ccn23)cc1OC,1.41
8,CC(C)c1nnc2c(=O)n(CC(=O)Nc3ccccc3)c3ccccc3n12,3.67
9,Cc1cccc(Cn2nc3c(=O)n(-c4cccc(Cl)c4C)ccn3c2=O)c1,8.37
10,COc1ccc(CN(c2cc(C)cc(C)c2)S(=O)(=O)c2cccn3cnnc23)cc1F,0.54
11,CCc1ccc(N(Cc2ccccc2C)S(=O)(=O)c2cccn3c(C)nnc23)cc1,5.07
12,CC(=O)c1cccc(NC(=O)Cn2c(=O)c3nnc(C(C)C)n3c3ccccc32)c1,5.31
13,CCCCOc1ccc(-c2cc3c4nnc(SCC(=O)Nc5ccc(OC)cc5)n4ccn3n2)cc1,3.4
14,C=Cc1ccc(CSc2nnc3c(=O)n(-c4ccc(F)cc4)ccn23)cc1,4.46
15,CCOc1ccc(-n2ccn3c(SCC(=O)Nc4ccc(C)cc4)nnc3c2=O)cc1,4.07
16,CCOc1ccc(-c2nc(CSc3nc4ccccc4n4c(C(C)C)nnc34)c(C)o2)cc1,-0.51
17,CC1CCCN(c2nccn3c(=O)n(CC(=O)Nc4ccc5c(c4)OCO5)nc23)C1 (stereo not given),-0.45
18,CC(C)Cn1c(=O)c2sccc2n2c(=O)n(CC(=O)N(C)c3ccccc3)nc12,-0.55
19,Cc1ccccc1Oc1nccn2c(=O)n(CC(=O)Nc3ccccc3C(F)(F)F)nc12,-0.33
20,Cc1ccc(Oc2nccn3c(=O)n(CC(=O)Nc4ccccc4C(F)(F)F)nc23)cc1,0.6
